From PubChem
D1 antagonist – human D1 dopamine receptor antagonism; P21728; HEK293 TREx D1 cells, calcium flux, dopamine EC80; stronger effect = lower value; activity change, negative = inhibition, % at 10 µM; 360,000 compounds, 3.2% hits; in the data active means activity change below about -30%
Target sequence (P21728 whole entry, looked up): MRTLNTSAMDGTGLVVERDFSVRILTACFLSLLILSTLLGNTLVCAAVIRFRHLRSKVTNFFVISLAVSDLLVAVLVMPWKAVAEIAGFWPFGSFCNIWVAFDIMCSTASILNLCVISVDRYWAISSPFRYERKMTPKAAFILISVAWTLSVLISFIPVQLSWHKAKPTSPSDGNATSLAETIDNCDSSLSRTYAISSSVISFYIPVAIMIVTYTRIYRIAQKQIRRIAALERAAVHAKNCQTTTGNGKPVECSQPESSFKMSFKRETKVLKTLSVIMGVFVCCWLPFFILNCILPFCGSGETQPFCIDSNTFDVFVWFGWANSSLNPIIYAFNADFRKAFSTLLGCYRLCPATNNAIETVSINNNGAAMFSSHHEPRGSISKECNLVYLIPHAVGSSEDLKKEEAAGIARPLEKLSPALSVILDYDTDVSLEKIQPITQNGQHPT
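Antagonism measured as reduced calcium response to an EC80 dopamine addition following 180 s compound pre-read; cells were inducible HEK293 Trex D1 plated overnight at 30 C, read kinetically at 1 cycle/sec.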
D1 ag – agonists of human D1 dopamine receptor; P21728; HEK293 T-REx D1 cells, calcium flux, agonist mode; activation, % at 2 µM; 360,000 compounds, 1% hits; in the data active means activation above about 30%
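Tetracycline-induced HEK293 TREx D1 cells, force-coupled to calcium signalling, were dye-loaded with a no-wash calcium kit. Compound was pin-added after a 10 s baseline. Fluorescence was read kinetically at 1 cycle/s for 180 s, with calcium rises flagged as agonism.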
D1 PAM – potentiators of human D1 dopamine receptor; AID 504651; P21728; potentiation, % at 10 µM; HEK293 TREx D1 cells, calcium flux, dopamine EC20 potentiation; 360,000 compounds, 0.036% hits; in the data active means potentiation above about 30%
D3 antag – blocks the human D3 dopamine receptor; P35462; max response, negative = inhibition, %; D3R cells, DiscoveRx beta-arrestin luminescence, antagonist mode; stronger effect = lower value; 360,000 compounds, 2.5% hits; AID 652054; in the data active means max response below about -50%; inconclusive means no clear call, values can overlap the other calls
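Cells plated overnight at 1500 cells/well, then exposed to library compounds with dopamine controls for 90 minutes at 37 degrees C. DiscoveRx reagent added for 30–60 minutes at room temperature; luminescence read, quantitative HTS format.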
D3 ag – D3 dopamine receptor (human) agonism; D3R DiscoveRx beta-arrestin cells, luminescence, 90 min; max activation, %; 410,000 compounds, 0.58% hits; AID 652048; in the data active means max activation above about 30%
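Agonist mode: compounds and dopamine controls were applied to plated cells for 90 min at 37 degrees C after an overnight attachment at 1500 cells/well. Luminescent read-out followed 30 - 60 minutes at room temperature with DiscoveRx detection reagent.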
Each line names hits and unclear results; the compound was inactive in the other large screens; ! = a repeat was not active. Shown are actives, neighbours in structure and some others; about 6% of the full set was active somewhere.

Cc1cc(C)cc(NC(=S)NC2CC3CCCC(C2)N3CC(C)C)c1 (stereo not given)	none
CC(C)NC(=O)c1ccc2sc([C@@H]3O[C@H](CO)[C@H](O)[C@H](O)[C@H]3O)nc2c1	none (no result: D1 antagonist, D1 ag, D1 PAM)
COc1cc(CNc2ncnc3c2ncn3[C@H]2CN(CCN3CCOCC3)C[C@@H](CO)O2)cc(OC)c1OC	none (no result: D1 antagonist, D1 ag, D1 PAM)
CC(C)(C#CC(O)(c1ccccc1)c1ccccc1)N1CCCC1	D1 antagonist -71
CCC1CCCCN1S(=O)(=O)c1ccc(C(=O)Nc2nnc(-c3ccccc3Cl)o2)cc1 (stereo not given)	D3 antag -86
Cc1nc2[nH]c(=S)[nH]c2c(=O)[nH]1	none (no result: D1 antagonist, D1 ag, D1 PAM)
Cc1cccc(C(=O)NC2=NC(c3ccc(Cl)cc3)CC(=O)N2)c1 (stereo not given)	none (no result: D3 antag)
COc1ccccc1Nc1nc(N)nc(CN2CCN(Cc3ccccc3)CC2)n1	D1 antagonist -36.6
COc1cccc(C(=O)N2CCN(C3CCCCC3)CC2)c1	none
O=C(NC1CCCC1)C(c1ccncc1)N(C(=O)Cc1cccs1)c1ccccc1 (stereo not given)	none
Cc1ccc2nc(CCc3nc4ccc(C)cc4o3)oc2c1	none
Cc1c(N/C(=N/S(=O)(=O)c2ccccc2)c2ccc(Cl)cc2)c(=O)n(-c2ccccc2)n1C	none
Oc1ccccc1C=Nc1cccc2ccccc12	none
Cc1ccc(NC(=O)CSc2nccn2C2CCCC2)cc1Cl	none (no result: D3 antag)
C/C(=C\C=C(C#N)C#N)c1cc(C#N)c(N)o1	D1 ag 63
CCOC(=O)Cn1nnc(-c2ccc([N+](=O)[O-])cc2)n1	none
COc1cccc(C(=O)C2CCCN(Cc3cn[nH]c3C3CCCCC3)C2)c1 (stereo not given)	D3 antag -86
O=C(N/N=C/c1cc([N+](=O)[O-])ccc1O)C1CC1	D3 antag -86
Cc1cccc(N(CC(=O)NC2CCCC2)C(=O)CCC(=O)Nc2cc(C)on2)c1	D3 ag 32.1
O=c1[nH]c(=O)n(Cc2ccccc2)c2nc(-c3cccs3)n(CCO)c12	none
CCN1CCN(c2sc(S(=O)(=O)CC)nc2S(=O)(=O)c2ccc(C)cc2)CC1	D3 antag -80 (no result: D1 antagonist, D1 ag, D1 PAM)
Cc1ccc2c(c1)C(=O)C(=O)N2Cc1ccc(F)cc1	D3 antag inconclusive (no result: D1 antagonist, D1 ag, D1 PAM)
O=c1[nH]c2ccccc2n1CCCN1CCN(C(c2ccccc2)c2ccccc2)CC1	D1 antagonist -44 (no result: D3 antag)
N#Cc1cc2ccccc2nc1SCC(=O)Nc1ccc(S(=O)(=O)N2CCCC2)cc1	D1 ag 41
CCN(C(=O)Cn1cc(C(=O)c2ccc(F)cc2)c(=O)c2ccc(C)nc21)c1cccc(C)c1	none (no result: D3 antag)
CCCCCCCCCCCC[n+]1ccc2ccccc2c1	none (no result: D1 antagonist, D1 ag, D1 PAM, D3 antag)
COc1ccc(NC(=O)c2ccc(NC3CC(=O)N(c4ccc(C)cc4C)C3=O)cc2)cc1 (stereo not given)	D1 antagonist -31.5
COc1ccc(C(=O)NCCSC2CCCCC2)cc1	D1 antagonist -42.9
CCN(CC)c1ccc2cc(-c3nc(-c4ccccc4F)no3)c(=O)oc2c1	D1 ag 204 (no result: D3 antag)
COc1ccc2c(c1)OC[C@H]1[C@H]2N2C(=O)c3cc(Cl)ccc3NC(=O)[C@@]2(C)[C@H]1c1ccccc1	D3 antag inconclusive
Cc1ccc(C(=O)Nc2nc3ccccc3n2CCN2CCCC2)cc1	D3 antag -61
CCOC(=O)c1cnc2ccc(OCC)cc2c1NCc1cccnc1	none
O=C(Nc1ccc(Cl)c(Cl)c1)C1CCN(C(=O)c2ccco2)CC1	D1 ag 41, D3 antag -81
CS(=O)(=O)Nc1cccc(C(=O)OCCCOc2ccc(F)cc2)c1	D3 ag 74
C=CCN(CC=C)Cc1cc(=O)oc2ccccc12	none (no result: D1 antagonist, D1 ag, D1 PAM)
Cc1cc(C(=O)N2CCN(Cc3ccc4c(c3)OCO4)CC2)cs1	D3 antag -92
Cc1ccc(NC(=O)CSc2nnc(C3CC3)n2CC2CCCO2)cc1C (stereo not given)	none
Oc1ccc(CN2CCCCC2)nc1-c1ccccc1	D3 antag -52
Cc1cc(C(=O)NN=C(Cc2ccccc2)Cc2ccccc2)c(C)o1	none
Fc1ccc(CN2CCSCC2)cc1Br	D3 antag -61
